# Assay outcomes deposited in PubChem by several laboratories.
# TcdB GH inh = TcdB glycohydrolase inhibition; P18177; inhibition, % at 9.99 µM; actives 0.24% (n = 350,000); TcdB glycohydrolase enzymatic assay, plate reader; in the data active = inhibition above about 10%
# BioA inh-1 = blocks M. tuberculosis BioA enzyme activity; purified M. tuberculosis BioA enzyme, plate reader; actives 0.096% (n = 360,000); inhibition, % at 9.99 µM; in the data active = inhibition above about 40%
# Rv3671c inh = inhibitors of M. tuberculosis serine protease Rv3671c | P9WHR9 | inhibition, % at 5.96 µM | actives 0.048% (n = 320,000) | AID 2606; in the data active = inhibition above about 38%;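 note: extracellular domain of Rv3671c used as enzyme; 0% = enzyme with DMSO and 100% = no enzyme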
# Target sequence (P9WHR9 whole entry, looked up, the tested form may be a part): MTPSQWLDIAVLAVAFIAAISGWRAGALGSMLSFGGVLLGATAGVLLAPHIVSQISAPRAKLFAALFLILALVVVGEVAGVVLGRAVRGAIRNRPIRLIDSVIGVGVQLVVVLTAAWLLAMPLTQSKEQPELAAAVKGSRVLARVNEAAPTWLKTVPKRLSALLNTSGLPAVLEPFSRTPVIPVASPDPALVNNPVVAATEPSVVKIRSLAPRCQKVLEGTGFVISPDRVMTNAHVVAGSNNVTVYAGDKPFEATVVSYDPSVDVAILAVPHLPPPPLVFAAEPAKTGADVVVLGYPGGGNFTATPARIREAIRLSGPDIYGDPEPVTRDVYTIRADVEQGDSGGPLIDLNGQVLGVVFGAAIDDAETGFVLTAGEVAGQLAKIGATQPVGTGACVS
# RecA intein inh = inhibitors of M. tuberculosis RecA intein splicing; AID 2221; cell-free RecA intein splicing, fluorescence; inhibition, % (test concentration not listed); actives 0.75% (n = 290,000); P9WHJ3; in the data active = inhibition above about 30%;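 note: 0% = vehicle wells and 100% = reference inhibitor control wells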
# Mtb UGM inh = blocks M. tuberculosis UGM enzyme. P9WIQ1. purified UGM, fluorescence polarization probe displacement. inhibition, % at 10 µM. actives 0.06% (n = 320,000); in the data active = inhibition above about 10%, passing the limit was not always enough
# FadD28 binding = inhibitors of Mycobacterium tuberculosis FadD28 bisubstrate binding | FadD28 bisubstrate probe binding, fluorescence polarization | inhibition, % at 12.5 µM | actives 0.22% (n = 360,000); in the data active = inhibition above about 8.5%, passing the limit was not always enough
# BioA inh-2 = blocks M. tuberculosis BioA aminotransferase; purified BioA enzyme, plate reader, dose response; max activity, %; 310 tested, under 10 active; shares compounds with BioA inh-1; AID 651679;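 note: top concentration of the dilution series was 10 µM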
# HepG2 cytotox = cytotoxicity in HepG2 cells. plate reader. max activity, %. 310 tested, under 10 active. shares compounds with BioA inh-1
# 3T3 cytotox 5 = NIH3T3 viability loss; 310 tested, under 10 active; activity change, negative = cytotoxicity, % at 26 µM; shares compounds with BioA inh-1; NIH3T3 cytotoxicity, plate reader
# Active calls of the source: *; i = inactive; u = inconclusive; x = no result given. Only some compounds are listed: those with a hit (about 0.9% of all), similar ones and a draw of the others. Unless noted, the rule behind the calls is not given here.
SMILES,TcdB GH inh,BioA inh-1,Rv3671c inh,RecA intein inh,Mtb UGM inh,FadD28 binding,BioA inh-2,HepG2 cytotox,3T3 cytotox 5
C[C@@H]1CCCCO[C@H](CN(C)C(=O)NC2CCCCC2)[C@@H](C)CN([C@H](C)CO)C(=O)c2cc(NC(=O)Nc3ccc4c(c3)OCO4)ccc2O1,-0.2,-0.6,x,x,x,x,x,x,x
CCOc1ccc(NC(=O)N(c2ccccc2)c2ccccc2)cc1,-0.1,-0.3,-0.9,x,0.1,0.9,x,x,x
CC1CCCC(NC(=O)CSC2CCCCC2)C1C (stereo not given),0.4,x,-0.4,-0.5,-1.1,-2.3,x,x,x
CCCc1cc(=O)oc2c3c(cc(OCC(=O)NCCCn4ccnc4)c12)OC(C)(C)CC3,11.3*,43.4*,3.3,0.4,-1.1,-0.8,-5.7,8.1,-5.8
O=C(O)c1ccccc1Nc1ccccc1C(=O)O,3.0,0.5,-4.8,-1.7,x,-1.1,x,x,x
O=C(Nc1ccc2snnc2c1)N1CCOCC1,x,65.1*,1.7,0.3,-0.3,-0.7,-4.8,14.5,0.9
CC(Oc1cc2oc(=O)c3c(c2cc1Cl)CCC3)C(=O)NCc1cccnc1 (stereo not given),-1.5,46.8*,-2.3,0.4,-3.0,-0.3,-8.0,-19.8,-5.3
COc1ccc(Cn2ccc(=O)c(Cc3c(Cl)cccc3Cl)c2C)cc1,x,43.0*,0.3,8.4,-1.3,-3.7,5.2,u,u
COc1cccc(-c2ccc([C@H]3[C@H](CO)N4C(=O)CN(C(=O)CN5CCOCC5)C[C@@H]34)cc2)c1,0.2,x,x,x,x,x,x,x,x
O=C(Nc1ccc(F)c(F)c1)C1CCN(S(=O)(=O)c2cccs2)CC1,-0.3,58.2*,-2.1,x,-1.4,-0.7,-9.2,14.0,-5.1
COc1cccc(/C=N/n2c(C)nc3ccccc32)c1OC,x,-0.3,-1.8,1.9,-1.4,-4.8,x,x,x
C[C@H](CO)N1C[C@H](C)[C@H](CN(C)Cc2ccc(C(=O)O)cc2)Oc2ncc(C3=CCCC3)cc2C1=O,-3.2,-2.8,x,x,x,x,x,x,x
CNC(=O)C[C@H]1CC[C@@H]2[C@H](COC[C@@H](O)CN2C(=O)Nc2ccc3c(c2)OCO3)O1,-0.9,49.9*,x,x,x,x,-7.9,i,-4.3
O=C(NCc1ccco1)c1ccc(-c2ccc3nccn3c2)cc1,0.7,48.2*,x,x,x,-0.7,4.2,28.0,10.9
COc1cc2c3cc1Oc1cc(ccc1O)C[C@@H]1c4c(cc(OC)c(O)c4Oc4cccc(c4)C[C@@H]3N(C)CC2)CC[N+]1(C)C,-6.7,51.2*,0.8,x,-2.5,0.5,-7.4,15.5,2.0
CC(C)NC(=O)N(C)C[C@H]1OCCCC[C@H](C)Oc2ccc(NS(=O)(=O)c3ccccc3)cc2C(=O)N([C@@H](C)CO)C[C@@H]1C,0.8,-2.0,x,x,x,x,x,x,x
CCCCNC(=O)CSc1nc(CCC)nc2ccccc12,1.3,x,-2.6,6.2,-0.9,-3.1,x,x,x
Cc1cc(C)n2nc(C(=O)Nc3cccc(S(=O)(=O)N4CCCC4)c3)nc2n1,1.6,x,-11.2,-1.9,-2.1,-0.6,x,x,x
COc1ccc2nc(NC(=O)C3COc4ccccc4O3)sc2c1 (stereo not given),-0.4,0.7,-12.8,9.4,6.8,-5.2,x,x,x
Cc1ccc(-c2nnc(N3CCN(C(=O)CSc4ncn[nH]4)CC3)c3ccccc23)cc1,x,52.1*,0.2,x,4.4,-2.9,-7.7,5.7,-0.7
C[C@@H]1CN([C@H](C)CO)C(=O)c2cc(NC(=O)Nc3ccccc3)ccc2O[C@H]1CN(C)Cc1ccc(-c2ccccc2)cc1,1.3,-3.3,x,x,x,x,x,x,x
O=C(CSc1nc2c(c(=O)n1-c1ccc(Cl)cc1)SCC2)N1CCOCC1,1.4,55.9*,-5.2,-0.1,0.9,-4.1,-7.4,-5.6,-3.9
CCC(=O)N1CC2(C1)[C@@H](c1ccccc1)[C@H](CO)N2CCC(F)(F)F,0.5,x,x,x,x,x,x,x,x
O=[N+]([O-])c1ccc(C[n+]2c(-c3ccccc3)cc(-c3ccccc3)cc2-c2ccccc2)cc1,0.8,58.6*,1.9,5.0,-2.1,-1.6,-4.1,-9.1,0.1
COC(=O)c1sc(N)c(C(=O)OC)c1CSc1nnc(-c2ccccc2Cl)n1C,x,58.7*,-1.6,-0.5,1.1,0.8,-5.3,7.0,-7.6
SMILES,TcdB GH inh,BioA inh-1,Rv3671c inh,RecA intein inh,Mtb UGM inh,FadD28 binding,BioA inh-2,HepG2 cytotox,3T3 cytotox 5
CCc1ccccc1Nc1ccc(C(=O)O)cc1N,x,2.0,-2.7,4.5,1.8,4.9,x,x,x
COCC(=O)N1C[C@H](C)[C@@H](OC)CN(C)C(=O)c2cc(NC(=O)NC(C)C)ccc2OC[C@@H]1C,1.6,0.0,x,x,x,x,x,x,x
COc1ccc(C2c3c(oc4ccc(Cl)cc4c3=O)C(=O)N2CCN2CCOCC2)cc1 (stereo not given),1.5,72.5*,-2.7,-0.5,-0.5,-5.3,-6.0,10.2,5.9
CC1CCCN(c2ccc(C(=O)Nc3cccnc3)cc2[N+](=O)[O-])C1 (stereo not given),6.4,54.5*,-7.0,4.7,-0.7,-2.7,-6.6,5.3,-8.6
COc1ccc([N+](=O)[O-])cc1C(=O)NC1CCN(Cc2ccccc2)CC1,1.3,79.2*,-0.3,-0.4,-0.1,-1.0,5.1,28.5,0.5
C/C=C/c1ccc2c(c1)O[C@@H](CN(C)C(=O)Nc1ccc(OC)cc1)[C@@H](C)CN([C@@H](C)CO)S2(=O)=O,1.9,41.0*,x,x,x,x,9.3,i,3.1
CC(C)(C)C1CCC(=NNC(=O)c2cc3c(s2)CCCC3)CC1 (stereo not given),-12.5,-0.6,-2.4,4.7,-0.5,-3.6,x,x,x
CC(=O)c1ccc(N2CCN(C(=O)Cc3cccs3)CC2)cc1,x,49.2*,0.9,-5.7,0.6,-4.7,-6.5,14.8,0.0
NS(=O)(=O)c1ccc(N=Nc2ccc(O)c3ncccc23)cc1,-0.8,x,3.8,6.7,-1.0,-2.5,x,x,x
Cc1ccc(-c2c(C(=O)O)c(C(=O)O)c3n2CSC3)cc1,0.6,1.1,-0.1,0.1,0.1,-1.7,x,x,x
COc1ccccc1-c1noc(CCCC(=O)N2CCOCC2)n1,0.7,-4.1,-5.8,-3.1,3.3,0.7,x,x,x
CCCC(=O)Nc1cccc(NC(=O)c2ccc(C)c([N+](=O)[O-])c2)c1,x,43.8*,3.6,4.5,-1.0,-3.3,-6.1,-15.0,-1.9
CCC(CO)[n+]1c(C)cc(/C=C2\Sc3ccccc3N2Cc2ccccc2)cc1C (stereo not given),22.3*,52.5*,-8.6,x,-0.4,-3.0,-6.0,13.6,-9.0
O=C(C1CCCN(S(=O)(=O)c2cccnc2)C1)N1CCn2c1nc1ccccc12 (stereo not given),-0.4,46.2*,4.2,2.5,-2.9,-2.2,-5.3,11.0,2.3
CO[C@@H]1CN(C)C(=O)c2cc(NC(=O)c3ccccc3F)ccc2OC[C@@H](C)N(C(=O)c2ccccc2F)C[C@@H]1C,0.8,3.0,x,x,x,x,x,x,x
